# Source: PubChem
# Sampled rows, rich in hits. Any-hit rate of the full collection: about 14%.
# Pf growth 96h: inhibits malaria parasite growth, 96 h | P. falciparum luciferase reporter growth, 96 h | Potency, µM (titrated, usually from 28.7 µM), for inactives: at the highest dose activity change, negative = inhibition, actives largely listed as inhibitors | 320,000 tested, 6.9% active | AID 504834; further: potency means the concentration at half of the fitted maximal effect
#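 Delayed-death screen, second-generation endpoint: infected erythrocytes, 2% hematocrit, 0.05% parasitemia final; 96 hours at 37 C, 5% CO2; luciferase detection reagent; luminescence decrease equals reduced growth.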
# Lassa entry inh: inhibitors of Lassa virus binding or cell entry | Lassa virus pseudotype entry inhibition, cell reporter | Potency, µM (titrated, usually from 37.9 µM), for the others: at the top dose activity change, negative = inhibition, actives largely listed as inhibitors | 300,000 tested, 1.2% active; calls by dose curve; tested in HEK293 cells; further: potency means the concentration at half of the fitted maximal effect; nearly all actives have a fitted effect of over 50% in size
# Pf growth 48h: P. falciparum growth inhibition at 48 hours (one generation); P. falciparum luciferase growth in erythrocytes, 48 h; Potency, µM (doses to about 28.7 µM), inactives show at the top dose activity change, negative = inhibition, actives largely listed as inhibitors; 310,000 tested, 5.9% active; further: potency means the concentration at half of the fitted maximal effect
#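 A one-generation exposure of luciferase-tagged malaria parasites in RPMI 1640/Albumax erythrocyte culture, 37 C and 5% CO2. Inhibition is inferred from decreased luminescence after adding detection reagent.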
# HCMV inh: human cytomegalovirus inhibition. HFF cells, HCMV-luciferase reporter, 72 h; active compounds read low. activity change, negative = inhibition, % at 57.5 µM. 410,000 tested, 4.5% active. AID 1259415; in the data active means activity change below about -60%; inconclusive means no clear call, values can overlap the other calls; inactive means above about -39%
#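 Luciferase read-out from HCMV-luciferase-infected HFFs (MOI 1 PFU/cell) 72 h post infection at 37C; compounds added after 16 h cell attachment; activity normalized between buffer-only basal and Salinomycin (10uM) inhibitor controls.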
# MARV entry inh: Marburg virus entry inhibition; Potency, µM (titrated, usually from 37.8 µM), for the others: at the highest dose activity change, negative = inhibition, most hits filed as inhibitors; Marburg virus pseudotyped entry inhibition, cell reporter; 300,000 tested, 1.8% active; AID 540276; calls by dose curve; tested in HEK293 cells; further: potency means the concentration at half of the fitted maximal effect
# HCV inh: inhibitors of hepatitis C virus infection; Huh7.5.1 HCVcc-Cre infection, luciferase reporter, 44 h; Potency, µM (highest dose often 41.8 µM), for the others: top-dose activity change, negative = inhibition, actives largely listed as inhibitors; 340,000 tested, 3.4% active; AID 651820; further: potency means the concentration at half of the fitted maximal effect
#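 Antiviral activity was scored by luciferase reporter output from cells infected with HCVcc-Cre (~0.5 moi) in presence of compound, 44 h infection period, cells seeded 1,000/well 4 h prior.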
# * hit, by the source's call; ? = inconclusive; · = no result shown; [ ] = remark or other dose. Unless noted, the call rests on the fitted dose curve; in most records, active means well fitted inhibition curve with a large enough effect; inconclusive means small, poorly fitted or top-dose-only effect, or another doubt; inactive means no such curve, though single readings can be large or run the other way. On the % scale 0 is the no-effect control and ±100 the full control effect.
SMILES,Pf growth 96h,Lassa entry inh,Pf growth 48h,HCMV inh,MARV entry inh,HCV inh
CSc1ccccc1OCc1cc(C(=O)NCCCc2ccccc2)no1,?,-1%,-13%,?,23%,·
Cc1cccc(OCCCC(=O)N2CCCc3ccccc32)c1C,?,5%,·,?,-21%,10µM*
O=C(NCC1CCCO1)c1ccc(Oc2ccc([N+](=O)[O-])cc2)cc1 (configuration not stated),1.5µM*,·,4%,-23,·,-2%
C=CSc1sc(Cl)c(N2CCOCC2)c1[N+](=O)[O-],25%,?,8.3µM*,?,?,9%
NCCc1cnc[nH]1,?,-10%,-2%,-8,?,?
COc1ccc(Cl)cc1NC(=O)CSc1nnc2[nH]c(=O)cc(-c3ccccc3)n12,·,1%[46.1 µM],·,9,·,·
Cc1ccc(CN2CC34C=CC(O3)C(C(=O)NCc3ccco3)C4C2=O)cc1 (configuration not stated),-5%,1%,20%,-27,-7%,9%
CCOC(=O)C1=CC[C@@H](c2ccccc2)C(C#N)(C#N)[C@H]1/C=C/c1ccccc1,·,·,·,48,·,·
CC1Cc2ccccc2N1S(=O)(=O)c1cccc(C(=O)NCCCO)c1 (configuration not stated),?,-18%,-14%,20,-6%,-15%
CCN(CC)CCOc1ccccc1C(=O)CCc1ccccc1,?,·,-15%,-11,·,·
CCn1c(SCC(=O)NNC(=O)Cc2ccccc2)nnc1-c1ccncc1,0.33µM*,-5%,1.5µM*,-35,?,5%
CCOc1ccccc1-c1nc(SCC(=O)c2ccc(OC)c(Br)c2)n[nH]1,·,30%[46.1 µM],·,0,11%[46.1 µM],·
Cc1cc2c(c(=O)n1Cc1ccccc1)[C@H]1O[C@](c3ccsc3)(Cc3cc(C#N)ccc31)O2,·,·,·,·,1%[14.2 µM],·
COc1ccc(CNC(=O)CSc2nc(-c3ccc(OC)c(OC)c3)cc(C(F)(F)F)n2)cc1,·,-17%[46.1 µM],·,-18,?,·
C=CCn1c(C)cc(C(=O)COc2ccc(C)nc2[N+](=O)[O-])c1C,12%,?,38%,-92*,?,?
CCN(CC)CCn1c2c(c(SCC(=O)Nc3ccc(C(C)C)cc3)nc1=O)CCCC2,?,1%,?,-9,-7%,14µM*
CCCCOC(=O)c1ccc(Nc2nc3ccccc3c3nnc(C)n23)cc1,·,4%[46.1 µM],·,0,·,·
OCCN1CCN(c2nc(-c3ccccc3)c3cc(Br)ccc3n2)CC1,?,?,?,-62*,?,-13%
Cc1ccc(C2=C(O)c3ccccc3C(=O)C2=O)cc1,10%,·,?,4,·,18%
Cc1ccc(N(CC(=O)NCCc2ccccc2)C(=O)c2csnn2)cc1,?,-13%[46.1 µM],?,-88*,-8%[46.1 µM],-12%
CCCNC(=O)C1(CC2CC(c3ccccc3)=NO2)CCN(C(=O)Cc2ccc(F)cc2)CC1 (configuration not stated),·,·,·,34,·,4%
FC(F)(F)c1cnc(NNC(=S)Nc2ccccc2)c(Cl)c1,·,·,·,-24,·,·
COC(=O)[C@@]12C[C@@H](CC(=O)NCC3CCCCC3)C(=O)N(Cc3ccccc3)C1=CCC(C)(C)C2,·,·,·,-26,·,·
NCC(=O)Nc1ccc(Cl)cc1C(=O)c1ccc[nH]1,5.2µM*,·,?,-66*,·,9%
Clc1ccc(OCc2nn3c(-c4ccncc4)nnc3s2)cc1,28%,-4%,31%,6,-13%,-12%
SMILES,Pf growth 96h,Lassa entry inh,Pf growth 48h,HCMV inh,MARV entry inh,HCV inh
COc1ccc(N(C)S(=O)(=O)c2cccc(C(=O)OCC(=O)N(C)c3ccccc3)c2)cc1,·,?,·,-30,-6%,?
C=CCn1cnnc1SCC(=O)Nc1cccnc1Cl,63%,·,-5%,·,·,16%
CCCS(=O)(=O)c1nc(S(=O)(=O)c2ccc(C)cc2)c(N2CCN(CC)CC2)s1,3%,·,-18%,-80*,·,16%
O=C(NCCCN1CCN(CCCNC(=O)c2ccc(F)cc2)CC1)c1ccc(F)cc1,?,9%,9%,-21,-9%,?
COc1ccc(-c2[nH]ncc2CNC(C)Cc2ccsc2)c(F)c1 (configuration not stated),4.7µM*,·,-21%,-38,·,-5%
COC(=O)CCc1ccc(OCC(O)CNC(C)C)cc1 (configuration not stated),·,·,·,-64*,·,9%
Cc1cccc2cc3c(N)c(C(=O)Nc4ccc(N5CCOCC5)cc4)sc3nc12,?,13µM*,?,-19,?,4µM*
COc1ccc(-c2[nH]ncc2CN2CCCC(C(=O)c3ccc(OC)cc3OC)C2)cc1 (configuration not stated),0.83µM*,14%,13µM*,23,-11%[46.1 µM],8%
Cc1sc2c(c1C)c(=O)n(-c1ccc(Cl)cc1)c(=O)n2Cc1c(F)cccc1Cl,·,13%[46.1 µM],·,4,-22%[46.1 µM],·
Cc1onc(-c2ccccc2Cl)c1C(=O)NC(C)c1ccccc1 (configuration not stated),13µM*,·,-21%,41,·,8%
O=C(c1ccc(CS(=O)(=O)c2ccc(Br)cc2)o1)N1CCCC1,7.4µM*,·,·,-24,·,?
O=C(COC(=O)c1ccc(O)cc1)Nc1cc(S(=O)(=O)N2CCOCC2)ccc1Cl,4.7µM*,·,?,9,·,-7%
O=C(NCC1CCCO1)/C(=C\c1cccc([N+](=O)[O-])c1)NC(=O)c1ccccc1 (configuration not stated),22%,1%,31%,20,-9%[46.1 µM],5%
CN(c1ccccc1)c1nc(N)c([N+](=O)[O-])c(Nc2ccccc2)n1,-40%,·,?,-11,·,5.6µM*
Cc1ccc(NC(=O)C(C)Sc2nnc(C)n2C)cc1 (configuration not stated),174%,·,19%,5,·,4%
CC(C)(C)c1cc(/C=C(\C#N)C(N)=S)cc(C(C)(C)C)c1O,·,2.3µM*,·,·,9.2µM*,·
COc1cccc(-n2ccnc2SCC(=O)Nc2c(C)cc(C)cc2C)c1,·,-23%[46.1 µM],·,-102*,·,·
CCC[C@H]1CN(c2ccc(Br)cc2)C(=O)[C@@H]1CC(=O)NC,·,·,·,-20,·,·
Cn1c2ccc(F)cc2c2nnc(SCCN3CCOCC3)nc21,8%,·,3%,27,·,7%
O=C(NCC1CCCO1)C(c1ccc(F)cc1)N(CC1CCCO1)C(=O)c1ccc(-c2ccccc2)[nH]1 (configuration not stated),26%,·,2.1µM*,7,·,9%
